Screening results (PubChem)
HEK293 tox – qHTS of GLP-1 Receptor Inverse Agonists: Cytotox Screen; HEK293 cAMP-luciferase reporter cells, luminescence, 24 h; Potency, µM (top dose mostly 38.3 µM), for the others: at the highest dose activity change, negative = inhibition, hits mostly inhibitors; AID 624418, 2012; 410,000 compounds, 0.13% hits;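 note: loss of luciferase light is scored as toxicity; potency is the fitted concentration of half-maximal effect; % is set by controls: 0 for no effect and ±100 for the full control effect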
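Luminescence readout: signal drop marks cytotoxicity. Plated cells grew 12 h at 37 °C, 5% CO2, received 23 nL compound for 24 h, then got luciferase reagent, read after 12 min at RT.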
GLP1R inv ag – qHTS of GLP-1 Receptor Inverse Agonists (Inhibition Mode) | 410,000 compounds, 1.6% hits | Potency, µM (highest dose often 38.3 µM), for inactives: at the top dose activity change, negative = inhibition, most hits filed as inhibitors | Glucagon-like peptide 1 receptor (Homo sapiens), P43220 | HEK293 GLP-1R CRE-luciferase, luminescence, 24 h; GLP-1R form is constitutively active; note: potency is the fitted concentration of half-maximal effect; % is set by controls: 0 for no effect and ±100 for the full control effect; nearly all actives have a fitted effect of over 55% in size
Target sequence (P43220 whole entry, looked up): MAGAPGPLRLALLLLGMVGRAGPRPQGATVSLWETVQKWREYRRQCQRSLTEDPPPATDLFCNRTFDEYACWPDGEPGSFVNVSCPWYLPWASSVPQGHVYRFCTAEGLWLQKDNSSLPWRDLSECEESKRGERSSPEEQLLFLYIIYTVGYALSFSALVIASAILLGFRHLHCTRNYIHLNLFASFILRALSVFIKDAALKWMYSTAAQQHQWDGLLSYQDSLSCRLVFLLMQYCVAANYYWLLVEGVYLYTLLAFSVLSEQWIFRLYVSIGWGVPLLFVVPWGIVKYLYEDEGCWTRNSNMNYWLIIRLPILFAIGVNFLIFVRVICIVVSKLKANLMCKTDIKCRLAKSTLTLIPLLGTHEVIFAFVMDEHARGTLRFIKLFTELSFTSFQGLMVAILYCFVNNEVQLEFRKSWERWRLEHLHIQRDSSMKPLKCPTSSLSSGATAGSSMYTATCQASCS
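Constitutively active GLP-1R drives a cAMP-responsive luciferase in stably transfected HEK293 cells; test compounds are added after overnight (12 h) attachment and left 24 hr, and signal loss in luminescence marks inhibition.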
GLP1R ag – qHTS of GLP-1 Receptor Agonists | Glucagon-like peptide 1 receptor (Homo sapiens), P43220 | HEK293 GLP-1R CRE-luciferase, luminescence, 4-6 h; cells express a hypersensitive GLP-1R form | Potency, µM (series often up to 45.6 µM), for the others: top-dose activation, usual class: activators | 380,000 compounds, 0.007% hits | AID 624172, 2012; note: potency is the fitted concentration of half-maximal effect; % of control where 0% means no effect
TRHR enhancer – qHTS for Small Molecule Agonists and Allosteric Enhancers of Human TRH Receptor: Primary Screen for Enhancers. Thyrotropin-releasing hormone receptor (Homo sapiens), P34981. TRHR cells, fluo-8 calcium fluorescence, EC20 TRH enhancement. enhancement, % at 2 µM. 360,000 compounds, 0.66% hits. AID 493056, 2011; in the data active = enhancement above about 30%; note: 0% is about no effect
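Enhancer read-out: after compound pinning and an initial kinetic agonist-mode read, an EC20 of TRH (10 nM final) was injected and fluo-8 calcium signal (Ex 480/Em 530) followed at 1 s/cycle for 100 cycles in TRHR-expressing cells.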
TRHR agonist – qHTS for Small Molecule Agonists and Allosteric Enhancers of Human TRH Receptor: Primary Screen for Agonists | Thyrotropin-releasing hormone receptor (Homo sapiens), P34981 | activation, % at 2 µM | TRHR cells, calcium flux fluo-8, FDSS agonist mode | AID 493084, 2011 | 360,000 compounds, 0.18% hits; in the data active = activation above about 30%; note: 0% is about no effect
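In this calcium-flux screen, cells bearing human TRHR are dye-loaded with fluo-8, baselined for 10 cycles, then exposed to library compounds; positive kinetic calcium responses during the agonist phase mark hits, with TRH as control.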
PTHR1 ag – qHTS for PTHR1 Agonists: Primary Screen; Parathyroid hormone/parathyroid hormone-related peptide receptor (Homo sapiens), Q03431; HEK293 GP2 PTHR1 cells, GloSensor cAMP luminescence, 1 h; Potency, µM (top dose mostly 115 µM), inactives show top-dose activation, hits mostly activators; 410,000 compounds, 0.075% hits; note: potency is the fitted concentration of half-maximal effect; nearly all actives have a fitted effect of over 55% in size
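HEK-293-derived GP2 cells expressing PTHR1 and a GloSensor cAMP reporter, 3,000/well, plated overnight, given luciferin plus IBMX (each 0.5 mM as added) for 1 h at 37 °C, then compound for 1 h at 37 °C. Luminescence was read after 15 min at room temperature.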
The depositor's hits bear a star; i = inactive; ? = inconclusive; nt = no result shown; [ ] = remark or other dose. Shown are actives, neighbours in structure and some others; about 2.4% of the full set was active somewhere. Unless noted, calls come from the whole dose curve; as a rule, active = well fitted curve in the direction sought with a large enough effect; inconclusive = small, poorly fitted or top-dose-only effect, or another doubt; inactive = no such curve, though single readings can be large; an effect the other way counts as inactive or inconclusive.

SMILES | HEK293 tox | GLP1R inv ag | GLP1R ag | TRHR enhancer | TRHR agonist | PTHR1 ag
CCCNC(=S)Nc1ccc(F)cc1F | -1% | -14% | -2% | -1 | 1 | -18%
CCC(CC)C(=O)Nc1cccc(-c2ccc3nncn3n2)c1 | 1% | 32% | 21% | 31* | 5 | -1%
Cc1cccc(NC(=O)c2nc[nH]c2C(=O)N[C@@H](CC(C)C)C(=O)OCc2ccccc2)c1 | 4% | ? | 3% | -5 | 1 | i
O=C(CNC(=O)c1ccc(Cl)cc1Cl)NCCCn1ccnc1 | 1% | 1% | -11% | 31* | -1 | i
Cc1ccc(-c2noc(CCC(=O)N(C)c3ccccc3F)n2)cc1 | 2% | -18% | nt | 3 | -1 | -54%
O=C(OCCOc1ccc(Cl)cc1)c1cc(S(=O)(=O)N2CCCCC2)ccc1N1CCOCC1 | -4% | 10µM* | 17% | nt | nt | -32%
CCN(CCCNc1ncnc2nc[nH]c12)c1cccc(C)c1 | 12% | -25% | 2% | -3 | 0 | -34%
Cc1cc(S(=O)(=O)N2CCN(c3ccc(F)cc3)CC2)c(C)s1 | 12% | 10µM* | 7% | 2 | -1 | -44%
Cc1ccc(CNC(=O)c2c(-c3ccccc3)sc3ccccc23)o1 | 7% | 5µM* | 9% | nt | nt | -48%
Cc1ccc(-n2nnnc2SCC(=O)Nc2cc(C)on2)c(C)c1 | ? | 9% | 0% | 2 | -1 | i
C=CCN(c1ccccc1Cl)S(=O)(=O)c1cccc(C(=O)NCCc2ccc(OC)cc2)c1 | -4% | 4.5µM* | -3% | 1 | 1 | i
O=C(Oc1cccc(/C=N/Nc2nc(N3CCOCC3)nc(N3CCOCC3)n2)c1)c1ccco1 | -1% | ? | 3% | 2 | -1 | -12%
Cc1c(C(=O)N(Cc2cccc(Br)c2)C2CCS(=O)(=O)C2)oc2ccc(F)cc12 (configuration not stated) | -12% | 22µM* | -3% | -3 | 1 | -2%
CN1CCC(N(C)S(=O)(=O)c2ccc(NC(=O)c3ccc(S(=O)(=O)N(C)C)cc3)cc2)CC1 | 13% | -25% | -6% | nt | nt | i
CCc1cc(C(=O)Nc2cc(Cl)ccc2N2CCN(C)CC2)sc1C | 14% | -21% | 19% | 6 | 0 | ?
COc1ccc(CCN(C)C(=O)CN2C(=O)NC3(CCCCCC3)C2=O)cc1OC | 13% | 49% | 19% | 8 | 0 | -1%
Cc1ccnc(NS(=O)(=O)c2ccc(NC(=O)C3CC3)cc2)n1 | 23% | 29% | -3% | -3 | 1 | i
CCOc1ccc(N(CC(=O)Nc2ccc(C)c(C)c2)S(=O)(=O)c2c(C)noc2C)cc1 | 14% | 10µM* | 7% | -10 | 0 | i
CC(=O)Nc1ccc(NC(=O)Cn2cc3c(n2)CCCCC3)cc1 | -5% | -7% | nt | -4 | 0 | i
C=CC[C@@H](CC(=O)N[C@H](CO)Cc1ccccc1)C(=O)N[C@@H](COC(=O)[C@H](CC=C)CC(=O)OC(C)(C)C)Cc1ccccc1 | -19% | ? | 9% | nt | nt | -11%
O=C(NC1CC1)c1cc(F)c(F)cc1Cl | 14% | 15% | -3% | -4 | -2 | -25%
CCN(CC)c1ccc(C(=O)NC(=S)N2CCN(Cc3ccc4c(c3)OCO4)CC2)cc1 | -10% | 10µM* | 7% | -6 | 0 | -72%
CCOC(=O)c1cc(C)n(CC2CCC(C(=O)Nc3ccc(C)c(F)c3)CC2)c1C (configuration not stated) | 16% | -2% | nt | -1 | 1 | -43%
O=C(CN1C(=O)c2ccccc2S1(=O)=O)c1ccc(F)cc1 | -9% | 2.2µM* | -7% | 3 | 0 | -40%
Cc1ccccc1N=Nc1ccc(O)c2ncccc12 | -2% | 22% | 8% | 1 | -1 | -57%
SMILES | HEK293 tox | GLP1R inv ag | GLP1R ag | TRHR enhancer | TRHR agonist | PTHR1 ag
CCCC[C@@H]1CNC(=S)N1CCc1cccc2ccccc12 | -1% | 3.5µM* | 20% | -1 | 0 | -25%
COc1ccc(Cl)cc1NC(=O)Cn1nc(C(F)(F)F)c2c1CCC2 | 3% | ? | -8% | 12 | 0 | -2%
CCCCNC(=S)NNC(=O)CCn1nc(C)c(Br)c1C | 5.6µM* | 0% | 8% | -3 | 1 | i
CCN1C(N(C)CCc2c[nH]c3ccccc23)=N[C@@H](c2cccc(C(F)(F)F)c2)C(C(=O)OC)=C1C | -12% | 10µM* | -1% | nt | nt | -25%
O=C(Nc1ccon1)c1nc[nH]c1C(=O)N1CCc2ccccc2C1 | -9% | 17% | -4% | -2 | 0 | i
COC(=O)CC1C(=O)NCCN1C(=O)c1ccc2oc(C(C)C)nc2c1 (configuration not stated) | -10% | 19% | -1% | -8 | 0 | i
COc1ccc(NS(=O)(=O)c2cccc(C(=O)NCC3(N4CCCCC4)CCCCC3)c2)cc1 | 25% | 17% | -14% | 0 | 0 | i
FC(F)(F)c1nc2ccccc2nc1N/N=C\c1ccccc1 | 8.9µM* | ? | 2% | 4 | 0 | -5%
Cc1ccc(CSC2=NC(C)(C)Nc3ccccc32)c(C)c1 | 0% | 10µM* | nt | 19 | -1 | i
Cc1ccc(NC(=S)/C(=C(\[O-])c2ccc(Cl)s2)[n+]2cccc(CO)c2)cc1C | -21% | ? | -14% | 3 | -1 | i
CC(C)Oc1ccccc1C1CC(=O)Nc2cc3c(cc21)OCCO3 (configuration not stated) | ? | -13% | ? | -3 | 0 | -37%
COC(CN(C)C(=O)c1cn(C)c2ccc(S(=O)(=O)N(C)C3CCCCC3)cc2c1=O)OC | 5% | 12% | -8% | 31* | 0 | i
CC(C)N(C(=O)Cn1cc(SCC(=O)Nc2ccccc2F)c2ccccc21)C(C)C | -22% | ? | nt | -11 | 0 | i
O=S(=O)(c1ccc(-c2csc(=Nc3ccc(OC(F)(F)Cl)cc3)n2CCCO)cc1)N1CCCC1 | -27% | 10µM* | nt | -1 | -1 | -97%
